Screening data from PubChem.
Methyltransferases – Primary Screen for Target Class Profiling of Small Molecule Inhibitors of Methyltransferases | purified enzyme, MTase-Glo SAH luminescence; stronger effect = lower value | calls only at 40 µM | hit rate 3.9% among 25,000 | AID 1745853, 2022; call rule not given here
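Each enzyme was assayed with SAM and its substrate. SAH formation detected by MTase-Glo luminescence; single-point 40 uM screen[…].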
Starred values were filed as active, the others as inactive; i = inactive; + = active, no number; ! = not active in a repeat. The entries come from a sample that favours hits as a whole. % is scaled to controls: 0 for no effect and ±100 for the full control effect.

SMILES | Methyltransferases
Cc1ccc(NC(=O)Cn2nc3n(CC(C)C)c(=O)c4ccc(C(=O)NC(C)C)cc4n3c2=O)c(C)c1 | i
Cc1ccc(Cn2c(=O)c3ccccc3n3c(=O)n(CC(=O)c4ccc(C)cc4C)nc23)cc1 | i
CC(C)CCNC(=O)C1(C)Cn2nc(C(=O)NCCc3ccco3)cc2C(=O)N1C (centres undefined) | i
O=C(O)CCNS(=O)(=O)c1ccc2[nH]c(=O)[nH]c2c1 | i
CCCCN(CC)CCN1C(=O)c2cc3sccc3n2CC1(C)C(=O)NC1CCCCCC1 (centres undefined) | i
CC1(C(=O)NC2CCCCCC2)Cn2c(cc3sccc32)C(=O)N1Cc1cccc(F)c1 (centres undefined) | i
CCCn1c(=O)c2cc(F)ccc2n2c(SCC(=O)Nc3ccccc3C)nnc12 | i
O=C(Cn1nc2n(CCc3ccccc3)c(=O)c3ccccc3n2c1=O)c1ccc(F)cc1 | i
O=C(O)COCCN1CCN([C@H](c2ccccc2)c2ccc(Cl)cc2)CC1 | i
C=C1CCC[C@]2(C)CC[C@@](O)(C(=C)C(=O)O)C[C@@H]12 | i
CC1(C(=O)NC2CCCCCC2)Cn2c(ccc2-c2ccco2)C(=O)N1CCc1ccccc1 (centres undefined) | i
CCC(=C(c1ccc(OCCN2CCCC2)cc1)c1ccc(OCCN2CCCC2)cc1)c1ccccc1 | +
Cc1ccc(Cn2c(=O)c3ccccc3n3c(-c4cccc(Cl)c4)nnc23)cc1 | i
CCn1c(=O)n(CC)c2cc(S(=O)(=O)Nc3ccccc3OC)ccc21 | i
COc1ccc(-c2cc3n(n2)CC(C)(C(=O)NCc2ccccc2)N(C2CC2)C3=O)cc1 (centres undefined) | i
CC(C)n1c(=O)c2ccc(C(=O)NC3CCCCC3)cc2n2c(=O)n(CC(=O)N(C)c3ccccc3)nc12 | i
COc1ccc(-c2cc(=O)oc3cc(OCC(=O)Nc4ccc5c(c4)OCO5)ccc23)cc1 | i
Cc1ccc(CCN2C(=O)c3cc4ccccc4n3CC2(C)C(=O)NCc2ccccc2)cc1 (centres undefined) | i
COC(=O)c1cc2n(n1)CC(C)(C(=O)NC1CCCCC1)N(c1ccc(C)c(C)c1)C2=O (centres undefined) | i
CCCN1C(=O)c2cc(C(=O)NCc3ccc4c(c3)OCO4)nn2CC1(C)C(=O)NC1CCCC1 (centres undefined) | i
CCOc1ccc(CN2C(=O)c3cc4sccc4n3CC2(C)C(=O)NC2CCCCC2)cc1 (centres undefined) | i
Cc1cc(C)cc(NC(=O)Cn2nc3n(CCc4ccccc4)c(=O)c4ccccc4n3c2=O)c1 | i
Cc1ccc(NC(=O)CSc2nnc3n(CCC(C)C)c(=O)c4ccccc4n23)c(Cl)c1 | i
COc1ccc(-c2n[nH]n3c2nc(=O)c2ccc(C(=O)NCc4ccc(C(C)C)cc4)cc23)cc1 | i
CCc1nc(C(N)=O)c(Nc2ccc(N3CCC(N4CCN(C)CC4)CC3)c(OC)c2)nc1NC1CCOCC1 | +
SMILES | Methyltransferases
COc1cc2c(CCNC(C)=O)c[nH]c2cc1O | +
COC(=O)C1=C2Nc3ccccc3C23CCN2CCCC(C(C)O)(C1)C23 (centres undefined) | +
CC1(C(=O)NC2CCCCC2)Cn2c(cc3sccc32)C(=O)N1Cc1ccc2c(c1)OCO2 (centres undefined) | i
COc1cc2c(Nc3ccc(Br)cc3F)ncnc2cc1OCC1CCN(C)CC1 | +
Cc1cc(C[C@@H]2COC[C@@H]2NC(=O)c2ccc(Oc3ccccc3)o2)on1 | i
CC(C)OCCCN1C(=O)c2cc(-c3ccccc3)nn2CC1(C)C(=O)NCc1ccccc1 (centres undefined) | i
CC1(C(=O)NC2CCCCCCC2)Cn2c(ccc2-c2ccco2)C(=O)N1CC1CCCO1 (centres undefined) | i
O=C(O)CO[C@@H]1COCC[C@H]1NC(=O)CCCn1cncn1 | i
CN1C(=O)c2cc(C(=O)NCCN3CCCC3)nn2CC1(C)C(=O)NC1CCCCC1 (centres undefined) | i
Fc1ccc(CNc2nc3c(-c4ccccc4)nnn3c3ccccc23)cc1 | i
C=Cc1ccc(Cn2nc3n(Cc4ccccc4)c(=O)c4ccccc4n3c2=O)cc1 | i
CCOC(=O)C1=C(C)NC(C)=C(C(=O)OC)C1c1cccc([N+](=O)[O-])c1 (centres undefined) | i
COc1ccc(OC)c(-c2ccc(NC(=O)c3ccncc3F)cc2)c1 | i
Cc1ccc(N2CCN(S(=O)(=O)c3cc4[nH]c(=O)[nH]c4cc3Cl)CC2)c(C)c1 | i
Cc1cnc(Nc2ccc(OCCN3CCCC3)cc2)nc1Nc1cccc(S(=O)(=O)NC(C)(C)C)c1 | +!
CC(C)CNC(=O)c1ccc2c(=O)n(C(C)C)c3nn(Cc4ccccc4)c(=O)n3c2c1 | i
CC1(C(=O)NC2CCCCC2)Cn2c(ccc2-c2ccco2)C(=O)N1C1CCCc2ccccc21 (centres undefined) | i
O=c1[nH]c(=S)[nH]c(-c2ccccc2)c1Cc1c(O)ccc2ccccc12 | +
Cn1cccc1C(=O)N1CC[C@H](CO)[C@H](NC(=O)C2CC2)C1 | i
C=CCC/C=C/C#CCCCCCCCC[C@H]1C(=O)O[C@H](C)[C@@H]1O | i
CCC(C)C(=O)OC1CC(O)C23C4OCC5(C(O)CC2C1(C)C(O)O4)C3C(=O)C(O)C1(C)C(O)(c2ccoc2)CC2OC251 (centres undefined) | +
Cc1ccc(C)c(N2C(=O)c3cc4oc(C)cc4n3CC2(C)C(=O)NC2CCCCCC2)c1 (centres undefined) | i
COC(=O)C1=COC(O[C@@H]2O[C@H](CO)[C@@H](O)[C@H](O)[C@H]2O)/C(=C\COC(=O)/C=C/c2ccccc2)C1CC(=O)OCCc1ccc(O)cc1 (some centres undefined) | i
CCCn1c(=O)c2cc(Cl)ccc2n2c(SCc3ccccc3C)nnc12 | i
CCCn1c(=O)c2ccccc2n2c(=O)n(CC(=O)Nc3cc(Cl)ccc3C)nc12 | i
SMILES | Methyltransferases
O=C(Cn1nc2n(Cc3ccccc3)c(=O)c3ccccc3n2c1=O)Nc1ccc(Cl)cc1 | i
CC(=O)N[C@@H](CCCCN)C(=O)N(C)[C@@H](CC(C)C)C(=O)N[C@H](C(=O)N(C)[C@@H](Cc1ccccc1)C(=O)N[C@H](Cc1ccccc1)C(N)=O)C(C)C | i
CN1C(=O)c2cc(C(=O)NCc3ccc(F)cc3)nn2CC1(C)C(=O)NC1CCCC1 (centres undefined) | i
CCCC(=O)NCCc1c2n(c3ccc(OC)cc13)CCCc1ccccc1-2 | +
O=C(c1ccc(F)cc1)N1CCCC(C(=O)N2CCC(c3nc4ncccc4[nH]3)CC2)C1 (centres undefined) | i
CCOC(=O)c1cc2n(n1)CC(C)(C(=O)NCc1ccccc1OC)N(c1ccccc1C)C2=O (centres undefined) | i
O=C(/C=C/c1ccccc1)OC[C@H]1O[C@@H](OC(=O)c2cc(O)c(O)c(O)c2)[C@H](O)[C@@H](O)[C@@H]1O | +
